Assay results reported in ChEMBL document CHEMBL1157539, “Thousands of chemical starting points for antimalarial lead identification” (Nature, 2010).
Over roughly 13,000 compounds, “IFI” has its median near 4; the highest 2% begin near 17. Shown is part of a subset that was picked to be rich in the highest values.

Assay: GSK_TCMDC: Inhibition Frequency Index (IFI). The number of non-kinase HTS assays where a compound showed > 50 % inhibition, expressed as a percentage of the number of such assays in which the compound was tested
Type: functional

| Structure (SMILES) | IFI [%] |
| --- | --- |
| CC(C)c1cn2c3c(cc(C(=O)N[C@@H](Cc4ccccc4)[C@H](O)CNC4CCCCC4)cc13)N(C)S(=O)(=O)CC2 | 2.94 |
| CC(Cc1ccc(CN2CCN(Cc3ccccc3)CC2)cc1)NCC(O)c1cccc(C(F)(F)F)c1 (stereo unspecified) | 9.15 |
| Fc1ccc2[nH]c(-c3ccc(-c4cccc(CN5CCN(c6ccncc6)CC5)c4)cc3)nc2c1 | 18.1 |
| Oc1c(C(Nc2ccccn2)c2ccco2)cc(Cl)c2cccnc12 (stereo unspecified) | 22.6 |
| CCOC(=O)c1nc(-c2cccnc2)[nH]c1NC(=S)NCc1ccccc1 | 3.15 |
| Cc1cccc2nc(-c3cccc(-c4ccc(NC(=O)Nc5cccc(C#N)c5)cc4)c3)[nH]c12 | 5 |
| FC(F)(F)COc1c(CNCCCCCCNCc2ccc3ccccc3c2OCC(F)(F)F)ccc2ccccc12 | 14.9 |
| CC(C)Cc1cn(-c2nc(C(=N)N)cs2)c2cc(Cl)ccc12 | 23.9 |
| CC(Cc1ccc(OCCN2CCN(c3cccc(Cl)c3)CC2)cc1)NCC(O)c1cccc(C(F)(F)F)c1 (stereo unspecified) | 17.2 |
| O=C(NC1CCN(Cc2ccc(F)cc2)CC1)c1ccc(-c2cccc(C(F)(F)F)c2)s1 | 24.6 |
| Cc1cc(-c2cccc(CNCc3ccc(F)cc3)c2)ccc1S(=O)(=O)NCCN1CCCC1 | 12.9 |
| COc1ccc2nc(C)cc(N/N=C/c3cccc([N+](=O)[O-])c3)c2c1 | 1.42 |
| FC(F)(F)c1ccccc1OCc1cc(-c2ccncc2)c(COc2ccccc2C(F)(F)F)cc1C1=CCNCC1 | 10.6 |
| CC(CN(C)C)C(=O)Nc1cccc(-c2ccc(-c3nc4cc(C(F)(F)F)ccc4[nH]3)cc2)c1 (stereo unspecified) | 6.31 |
| Cc1ccc(Nc2nccc(NCC(O)c3ccc(C(F)(F)F)cc3)n2)cc1 (stereo unspecified) | 9.18 |
| CCCc1cc(=O)[nH]c(-n2nc(C)cc2NC(=O)CC(c2ccccc2)c2ccccc2)n1 | 12.2 |
| Cc1cc(N2CCCC2)nc(Nc2ccc(NC(=O)Cc3ccccc3)cc2)n1 | 15.4 |
| CC(Cc1ccc(OCCCCOc2ccccc2)cc1)NCCc1ccc(Oc2ccccc2)cc1 (stereo unspecified) | 18.2 |
| N=C(NCc1ccc(O)cc1)Nc1nc(-c2ccc(OCCCn3ccnc3)cc2)cs1 | 6.47 |
| COc1cc2nc(NCc3nc4ccccc4[nH]3)nc(N)c2cc1OC | 0 |
| O=C(NCC1CCN(CCN2CCC(c3cn(CCO)c4ccccc34)CC2)CC1)c1ccc(-c2ccc(C(F)(F)F)cc2)cc1 | 10 |
| O=C(/C=C/c1ccc(Cl)c(Cl)c1)NCCCCCN1CCCN(C(=O)Nc2cccc(C(F)(F)F)c2)CC1 | 8.61 |

| Structure (SMILES) | IFI [%] |
| --- | --- |
| COc1cc2nc(SCCCC#N)n(C3CCCCCC3)c(=N)c2cc1OC | 3.6 |
| COc1cccc(NC(=O)Nc2ccc(Nc3nc(C)cc(N4CCCC4)n3)cc2)c1 | 17.3 |
| O=C(/C=C/c1ccc(Cl)c(Cl)c1)NCCCCCCN1CCCN(C(=O)Nc2cccc(C(F)(F)F)c2)CC1 | 8.26 |
| Fc1ccc2[nH]c(-c3cccc(-c4cccc(CN5CCN(c6ccncc6)CC5)c4)c3)nc2c1 | 13.6 |
| Clc1cc(Br)ccc1-c1ccc(CNCC2CCNCC2)o1 | 26.3 |
| C[C@H](Cc1ccc(C[C@@H](C)NC[C@H](O)c2cccc(Cl)c2)cc1)NC[C@H](O)COc1ccccc1 | 7.91 |
| O=C(NC1CCN(Cc2ccc3c(c2)OCCO3)CC1)c1ccc(-c2cccc(Cl)c2)s1 | 15.2 |
| CCCn1c(O)nnc1SCC(=O)Nc1cc(C(F)(F)F)ccc1Cl | 1.57 |
| Cc1cc(N[C@@H](Cc2ccccc2)C(=O)Nc2ccccc2)nc(NCC2CCCCC2)n1 | 11.6 |
| N=C(N)c1ccc2[nH]c(SCc3ccccc3)nc2c1 | 0.94 |
| O=C(NC1CCN(Cc2ccsc2)CC1)c1ccc(-c2cccc(C(F)(F)F)c2)s1 | 16.7 |
| CC1(C)NC(=N)NC(=N)N1OCC=Cc1ccccc1 | 3.57 |
| Cc1cccc(Nc2nccc(NCC(O)c3cccc(C(F)(F)F)c3)n2)c1 (stereo unspecified) | 14.3 |
| CN(C)CC(=O)Nc1ccc(Nc2nccc(NCC(O)c3ccccc3)n2)cc1 (stereo unspecified) | 2.94 |
| CC(C)N1CCN(C(CN2CCN(CCCOc3ccc(-c4ccccc4)cc3)CC2)c2ccc(F)cc2)CC1 (stereo unspecified) | 20.3 |
| CCOC(=O)c1ccc(NC(=O)Nc2ccc(-c3cccc(-c4nc5cccc(C)c5[nH]4)c3)cc2)cc1 | 7 |
| Cc1ccc(Nc2nccc(NCC(O)c3cccc(C(F)(F)F)c3)n2)cc1 (stereo unspecified) | 17.9 |
| COc1ccccc1CCNC(=O)c1cnc(N2CCN(c3ccncc3)CC2)c(Cl)c1 | 10.4 |
| O=C(Cn1c(SCc2cccc(F)c2F)cc(=O)c2ccccc21)N(CCCn1ccnc1)Cc1ccc(-c2ccc(C(F)(F)F)cc2)cc1 | 2.17 |
| C=CCn1c(Sc2ccc(C#N)c([N+](=O)[O-])c2)nnc1-c1ccc(Cl)cc1 | 4.23 |
| CCCCCOc1ccc(C(=NC)N(CCCCC)CCCCC)c2ccccc12 | 25.2 |
| C[C@H](Cc1ccc(Oc2ccc(C[C@@H](C)NC[C@H](O)c3cccc(Cl)c3)cc2)cc1)NC[C@H](O)c1cccc(Cl)c1 | 20.8 |

| Structure (SMILES) | IFI [%] |
| --- | --- |
| COc1cc(CNCCCCCCNCc2cc(OC)c3ccccc3c2OC)c(OC)c2ccccc12 | 17.3 |
| C=C[C@]1(C)C[C@@H](OC(=O)CNC[C@@H](O)CN2C[C@H](c3ccnc4ccc(OC)nc34)OC2=O)[C@@]2(C)[C@@H]3C(=O)CC[C@@]3(CC[C@@H]2C)[C@@H](C)[C@@H]1O | 1.56 |
| O=C(/C=C/c1ccc(C(F)(F)F)cc1)NCCCCCN1CCCN(C(=O)Nc2ccc(Cl)c(C(F)(F)F)c2)CC1 | 18.8 |
| COC(=O)c1cccc(CNCc2ccc(-c3ccc(-c4nc5cc(C(F)(F)F)ccc5[nH]4)s3)cc2)c1 | 11.5 |
| Nc1nccc2ccc(-c3ccsc3)cc12 | 10.1 |
| O=C(Nc1ccc(-c2cccc(-c3nc4cc(C(F)(F)F)ccc4[nH]3)c2)cc1)Nc1ccc(F)c(F)c1F | 5.83 |
| Cc1cc(-c2ccc3c(c2)CCN(CCCOc2ccc4c(c2)CCN4C(=O)/C=C/c2ccccc2Cl)CC3)no1 | 10.8 |
| O=C(NCCc1cccc(Cl)c1Cl)c1ccc(N2CCN(c3ccncc3)CC2)nc1 | 10.4 |
| CC(Cc1ccc(COc2ccc(CC(CO)NCCc3cccc(Cl)c3)cc2)cc1)NCCc1cccc(Cl)c1 (stereo unspecified) | 16.6 |
| O=C(/C=C/c1ccc(Cl)c(Cl)c1)NCCCCCCN1CCCN(C(=O)Nc2ccc(Cl)c(C(F)(F)F)c2)CC1 | 11.3 |
| CCCN(Cc1ccc(C)cc1)Cc1cc(=O)c2cc(Cl)ccc2[nH]1 | 9.09 |
| O=C(Nc1ccc([N+](=O)[O-])cc1O)Nc1ccccc1Oc1ccccc1 | 17 |
| O=c1c(Br)ccccc1Br | 11.6 |
| Cc1cc(N[C@@H](Cc2ccccc2)C(=O)NCCc2ccccc2)nc(NCC2CCCCC2)n1 | 11.4 |
| COc1c(C2CCN(CCN3CCC(CNC(=O)c4ccc(-c5ccc(C#N)cc5)cc4)CC3)CC2)ccc2c1CCCC2 | 16.2 |
| CSc1ccc2ccccc2c1CCNCCCCNCCc1c(SC)ccc2ccccc12 | 17 |
| Cc1cc(F)ccc1Nc1nc(N(C)c2ccccc2)c2cc(OCCCN(C)C)ccc2n1 | 10.8 |
| C=C(C)CSc1nc2c(c(=O)n1CCc1ccccc1)C1(CCCC1)Cc1ccccc1-2 | 0 |
| Cc1cc(F)ccc1N(c1nc(-c2cc(Cl)ccc2Cl)cs1)C1CCNC1 (stereo unspecified) | 21.4 |
| COc1ccc(CCCCN2C(=O)C(c3ccccc3)(c3ccccc3)N=C2N)cc1 | 7.69 |
| Cc1noc(C)c1-c1cccc(CNCc2ccc(-c3ccc(-c4nc5cc(F)ccc5[nH]4)cc3)cc2)c1 | 8.91 |
| Oc1c(CN2CCCC(C(F)(F)F)C2)cc(Cl)c2ccccc12 (stereo unspecified) | 6.38 |

| Structure (SMILES) | IFI [%] |
| --- | --- |
| COc1ccc(CCNCCCCNCCc2ccc(OC)c3ccccc23)c2ccccc12 | 13.9 |
| CC(C)(C)CCN1CCC(NC(=O)c2ccc(-c3cccc(C(F)(F)F)c3)s2)CC1 | 15.8 |
| COc1c(C2CCN(CCCCNC(=O)c3ccc(-c4ccc(Cl)cc4)cc3)CC2)ccc2c1C(C)(C)CCC2(C)C | 6.82 |
| CCNc1cc(C(=O)N[C@@H](Cc2ccccc2)[C@H](O)CNC(C)Cc2cccc(Cl)c2)cc(N2CCCCS2(=O)=O)c1 (stereo partly specified) | 4.9 |
| NCCNc1ccc([N+](=O)[O-])cc1C(=O)Nc1cccc(C(F)(F)F)c1 | 1.45 |
| COc1cccc(-c2ccc(NC(=O)C3CCCN(Cc4cccc(OC)c4O)C3)cc2)c1 (stereo unspecified) | 4.35 |
| CCOc1ccc(CNCCCCCCNCc2ccc(OCC)c3ccccc23)c2ccccc12 | 15.4 |
| CCC(=O)Nc1ccc(Nc2nc(C)cc(N3CCCC3)n2)cc1 | 7.84 |
| CCOc1cc(OCC)c2ccccc2c1CNCCCCCCNCc1c(OCC)cc(OCC)c2ccccc12 | 16 |
| Cc1cc(N[C@@H](Cc2ccccc2)C(=O)NC2CCCC2)nc(NCc2ccccc2C)n1 | 4.88 |
| O=C(c1cc(-c2cccs2)n[nH]1)N1CCN(S(=O)(=O)c2ccc(Br)cc2)CC1 | 0 |
| CCCCC(CCCC)CN1C(=O)C(c2ccccc2)(c2ccccc2)N=C1N | 20.9 |
| Nc1cccc(CNCc2cccc(-c3ccc(-c4nc5ccccc5[nH]4)cc3)c2)c1 | 3.81 |
| Cc1ccc2nc(N/C(N)=N/C(=O)NC3CCCCC3)nc(C)c2c1 | 3.42 |
| CC(C)[C@H](NC(=O)c1c(F)cccc1F)C(=O)Nc1ccc(Cc2nc3ccccc3s2)cc1 | 1.96 |
| CCCOc1ccc(CNCCCCCCNCc2ccc(OCCC)c3ccccc23)c2ccccc12 | 15.6 |
| CCCOc1ccc(CCNCCCCNCCc2ccc(OCCC)c3ccccc23)c2ccccc12 | 12.5 |
| COc1ccc2nc3cc(Cl)ccc3c(Nc3ccc(O)c(CNC(C)C)c3)c2c1 | 7.64 |
| CC(C)(C)c1ccc(CN2CCC(NC(=O)c3ccc(-c4cccc(F)c4)s3)CC2)cc1 | 12.5 |
| O=C(NCCc1cccc(Cl)c1Cl)c1cnc(N2CCN(c3ccncc3)CC2)c(Cl)c1 | 20 |
